The whole screen tested about 69,000 compounds, of which about 8,600 (12%) showed an effect of 50% or more. The sample as a whole holds a higher share of strong results than the screen did.
What follows are compounds tested on Plasmodium berghei (assay: Screen against P. berghei liver stage (PbLuc), transformed with Luciferase, at 10uM). Settings: tested at 10 uM.
Format: functional, HepG2
`Cc1ccc2[nH]c(CN3CC[C@@H](N4CCN(C)CC4)[C@H](O)C3)c(C)c2c1` gave an INHIBITION of 34%. Work on `CN1CC2(CCN(Cc3cccc(C#N)c3)CC2)CC1=O` yielded an INHIBITION of 43.1%. `Cc1nc(CSCCC(=O)NCc2ccc(N(C)C)cc2)cs1` showed an INHIBITION of -58%. Compound `COc1cccc(C2CCCN2C(=O)CC2=CSC3=NCCCN23)c1` (stereo not given) has an INHIBITION of -11.6%. With `CNC(=O)c1ccc(C2CCCN(C(=O)c3c(C)noc3C)C2)nc1` (stereo not given) the INHIBITION was 17.1%. `CCc1cc(NCC(N)=O)nc(N2CCCCC2)n1` gave an INHIBITION of 32%. `COCC(C)(C)NC(=O)CC(c1ccccc1)C(F)(F)F` (stereo not given) gave an INHIBITION of 29.4%. With `NC(=O)C1(c2cnccn2)CCCN1Cc1ccc(F)c(F)c1` (stereo not given) the INHIBITION was 20.8%. For `Cc1sc2nc(CCN)nc(N3CCC(N4CCCC4)CC3)c2c1C`, the INHIBITION was 39.6%. `O=C(c1ncccn1)N1C[C@H]2CCC[C@@]2(COCc2ccncc2)C1` was tested, and the INHIBITION was -15.8%. Compound `Cc1ccc(-c2nn(C)c(C(=O)O)c2Br)cc1` has an INHIBITION of 62.8%. For `O=C(NCC1CCOC1)N1CCN(Cc2ccc3c(c2)OCO3)CC1` (stereo not given), the INHIBITION was 33.3%. `Cc1cnc2c(C(=O)N3CCCC(OCc4ccccn4)C3)cnn2c1` (stereo not given) was tested, and the INHIBITION was 37.9%. In the case of `Cc1ncc(CN2CCN(C(=O)C3CCC3)[C@@H]3CS(=O)(=O)C[C@@H]32)cn1`, the INHIBITION is reported as 14.8%. Compound `COC(=O)C(c1ccccc1)N(C)C(=O)c1ccnc(C)n1` (stereo not given) has an INHIBITION of 23.7%. Compound `CC(C)=CCN1CCN(CCCc2ccccc2)[C@H]2CS(=O)(=O)C[C@H]21` has an INHIBITION of 51.3%. In the case of `CN1CC2(CCN(CCOCCO)CC2)CC(c2ccccc2)C1=O` (stereo not given), the INHIBITION is reported as 73.4%. `Cc1cc2nc(C(C)C)cc(NCC(c3ccccn3)N(C)C)n2n1` (stereo not given) gave an INHIBITION of 28%. `CC(O)(CNc1ccc(Cl)c(C#N)n1)c1ccsc1` (stereo not given) showed an INHIBITION of -20.3%. In the case of `Cc1cc(-c2cnc(N3CCCC3)nc2-c2ccc(C)s2)on1`, the INHIBITION is reported as 32.3%. For `Cc1cccc(CC(=O)N2CCCCC2CN)c1` (stereo not given), the INHIBITION was 8.13%. `CCN1CC(c2ccccc2)CC2(CCN(Cc3ncc[nH]3)CC2)C1` (stereo not given) gave an INHIBITION of 42.1%. `CCc1ccc(CN2CCC3(CC2)CC(N2CCN(C)CC2)CO3)cc1` (stereo not given) showed an INHIBITION of 45.5%. `CCc1ccccc1Nc1noc2c1CN(C(=O)c1ccn(C)n1)CC2` was tested, and the INHIBITION was -3.35%. For `CSC(C)C(=O)N1CCCN(Cc2cnn(C(C)C)c2)CC1` (stereo not given), the INHIBITION was -19.9%. Work on `COc1cccc(CN2CCC3(CC2)CCN(c2ncccn2)C3)c1` yielded an INHIBITION of 11.3%. Compound `Cc1ccccc1C(CNC(=O)CSc1nnc(N)s1)N(C)C` (stereo not given) has an INHIBITION of 54.7%. `CC(C)Cn1nc(-c2ccc(C(=O)O)cc2)cc1-c1ccc(F)cc1` was tested, and the INHIBITION was 54.3%. `Cc1ccc(CNC2CCCc3c2cnn3Cc2ccccc2)s1` (stereo not given) was tested, and the INHIBITION was 60.9%. `CCc1noc(C(C)N2CCN(CCOCC(F)(F)F)CC2)n1` (stereo not given) was tested, and the INHIBITION was -5.545%. For `COc1cc(N2CCC[C@]3(C(=O)O)CN(C(C)C)C[C@@H]3C2)ncn1`, the INHIBITION was 26.5%. For `CO[C@H]1CCN(S(=O)(=O)c2cn(C)cn2)[C@H]1Cc1cnn(C)c1`, the INHIBITION was 10.8%. `CC(C)NC(=O)CCCn1cnc2ccccc2c1=O` showed an INHIBITION of 10.5%. `Cn1cc(C(=O)N2CCCC(c3ncc[nH]3)C2)cn1` (stereo not given) gave an INHIBITION of -24.9%. Work on `CCCNC(=O)N1CCC(c2nnc(Cn3cccn3)n2C2CC2)CC1` yielded an INHIBITION of -50.7%. `Cc1nccn1-c1ccc(C(C)Nc2cnn(C)c(=O)c2Cl)cc1` (stereo not given) showed an INHIBITION of 52.6%. For `CCc1ccsc1C(=O)N1CCN(CC(C)O)CC1` (stereo not given), the INHIBITION was -27.8%. `Cc1nc(C)c(C(=O)N2CCN(CCOc3ccccc3C)CC2)o1` was tested, and the INHIBITION was 66.3%. For `CC1(C(=O)N2CCOCC2)CN(Cc2ccccc2F)CCO1` (stereo not given), the INHIBITION was 25.6%. Work on `Cc1cnc(C)c(N2CCN(Cc3ccc(C)c(C)c3)CC2)n1` yielded an INHIBITION of 75%. For `CN1CCc2nc(C3CCCN(S(=O)(=O)c4ccccc4)C3)ncc2C1` (stereo not given), the INHIBITION was 29.85%. For `Oc1nc(N2CCOCC2)nc2c1CCN(Cc1cccc(F)c1)CC2`, the INHIBITION was 54.5%. `Cc1nc(NC(=O)c2c3c(nn2C2CCS(=O)(=O)C2)CCC3)sc1C` (stereo not given) gave an INHIBITION of -14.9%. With `Cc1cccc(CN2CCO[C@H]3[C@@H](OCc4ccncc4)CC[C@@H]32)n1` the INHIBITION was 85.6%. `CCCn1ncc(C(=O)N2CCCC(OCc3ccccn3)C2)c1C` (stereo not given) showed an INHIBITION of -38.6%. `Cc1nn(C)c2ncc(CN3CCN(Cc4ccco4)CC3)cc12` showed an INHIBITION of 21.2%. `CC(C)Nc1nc2c(cc1C(=O)NCC1CC1)CCN(CC1CC1)CC2` showed an INHIBITION of 71.4%. `COc1cc(CN2CC[C@@H](N3CCCCCC3)[C@H](O)C2)cc(Cl)c1OC` was tested, and the INHIBITION was 1.56%. For `Cc1nn(C)cc1-c1cncn1CCN(C)C1CCCC1`, the INHIBITION was -25.3%. `Cc1c(C)n(Cc2ccccn2)c2nc3c(c(N)c12)CCCCCC3` was tested, and the INHIBITION was 49.7%. With `CCOCC1CC2(CCN(C(=O)c3ncccn3)CC2)CO1` (stereo not given) the INHIBITION was 33.4%. `c1cc(CN2CCCn3nnc(COCC4CC4)c3C2)ccn1` showed an INHIBITION of 42.1%. For `CC(C)N(Cc1ccccn1)C(=O)CCC(=O)c1ccccc1`, the INHIBITION was 34.1%. `Cc1cc(NCCc2cnccn2)nc(-c2ccccc2O)n1` gave an INHIBITION of 17.5%. `CCCN1CCC(NC(=O)c2ccc(F)cc2I)CC1` was tested, and the INHIBITION was 46.8%. `CN(CCO)CC1COCCN1C(=O)C1(c2cccs2)CCCC1` (stereo not given) showed an INHIBITION of 14.9%. Work on `Cc1cccn2cc(C[S+]([O-])Cc3noc(C(C)C)n3)nc12` (stereo not given) yielded an INHIBITION of -9.51%. `O=C(C1CCCC1)N1CCC(c2ccnc(Nc3cnccn3)n2)C1` (stereo not given) showed an INHIBITION of 22%. `COc1ccc(CN2CCC3(CCCN(C)C3=O)C2)c(OC)c1C` (stereo not given) showed an INHIBITION of 5.75%. In the case of `CCOc1ccccc1CNC(=O)NCC(c1cnn(C)c1)N(C)C` (stereo not given), the INHIBITION is reported as 62.8%. `CC(C)Oc1ncccc1CNC(=O)N1CCCC1c1ccsc1` (stereo not given) showed an INHIBITION of 31.2%. For `Cc1ccc(Oc2cc(F)ccc2O[C@@H]2CCC[C@@H](N)[C@H]2O)cc1`, the INHIBITION was 94.1%. Compound `CCc1c(O)n(C(C)CC)c(SCC(=O)c2ccccc2)nc1=O` (stereo not given) has an INHIBITION of 36.7%. Compound `CN(Cc1ccco1)[C@@H]1CN(Cc2cccnc2)[C@@H]2CCCO[C@H]12` has an INHIBITION of 55.5%. In the case of `Cc1noc(C)c1CNCC1(COc2cccnc2)C[C@@H](O)[C@@H](O)C1` (stereo not given in full), the INHIBITION is reported as 27.5%. `O=c1ccc(-n2ccnc2)nn1CCNS(=O)(=O)c1ccc(F)c(Cl)c1` gave an INHIBITION of -1.99%. Work on `Cn1c(SCC(O)COCc2ccc(Cl)cc2)nnc1C1CC1` (stereo not given) yielded an INHIBITION of -18.6%. `CCC[C@H]1CN(S(=O)(=O)c2ccccc2)C[C@@H]1N` gave an INHIBITION of -2.34%. `Cc1cc(C)c2c(c1)C(NCc1c(C)nn(C)c1N(C)C)CCO2` (stereo not given) showed an INHIBITION of 16.515%. In the case of `Cc1ccc(C(=O)NC2CCOc3ccccc32)cc1S(C)(=O)=O` (stereo not given), the INHIBITION is reported as 16.2%.

From ChEMBL document CHEMBL4513216, “Probing the Open Global Health Chemical Diversity Library for Multistage-Active Starting Points for Next-Generation Antimalarials” (ACS Infect Dis, 2020)
